From publication PMC9574860, “Chemical Toolkit for PARK7: Potent, Selective, and High-Throughput” (Journal of Medicinal Chemistry, 2022)
Screen size: about 7,900 compounds; about 400 (5.1%) showed an effect of 50% or more. Only a selection was taken, and strong results are over-represented in it overall.

These compounds were tested against Parkinson's disease protein 7 (PARK7/DJ1) (human, UniProt Q99497) (assay: primary screen, percent inhibition; read as competition with a fluorescent probe by fluorescence polarization; higher = more effect of the substance). Conditions: 100 µM.
Sequence of Parkinson's disease protein 7 (PARK7/DJ1) (Q99497 whole entry, looked up, the tested form may be a part): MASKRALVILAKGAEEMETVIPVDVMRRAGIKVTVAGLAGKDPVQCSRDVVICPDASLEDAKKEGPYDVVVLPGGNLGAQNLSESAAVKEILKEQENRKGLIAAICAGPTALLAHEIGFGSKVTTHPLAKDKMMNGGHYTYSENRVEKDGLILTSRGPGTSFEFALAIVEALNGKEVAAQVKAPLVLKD
Outline: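 Fluorescence-polarization probe displacement (JYQ-107, 20 nM final, 2 h) after 2 h preincubation of PARK7 (0.2 μM final) with each fragment at 100 μM final. Read-out ex/em 480/520 nm; remaining activity derived from FP signal loss relative to reference controls.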
In the case of `C=CC(=O)NCC1(C)CC(F)(F)C1`, the Inhibition % is reported as 5.99%.
Work on `C=CC(=O)N1CCC(c2cccc(C(F)(F)F)c2)C1` (stereo not drawn) yielded an Inhibition % of 10.4%.
`CS(=O)(=O)OCC1CCCNC1=O` (stereo not drawn) showed an Inhibition % of 7.7%.
For `O=C(CCl)Nc1ccc2c(c1)OCCO2`, the Inhibition % was 55%.
Work on `Cc1nn(-c2ccccc2)c(C)c1NC(=O)CCl` yielded an Inhibition % of 6.29%.
With `CCn1nc(C)c(C(=O)Nc2cccc(S(=O)(=O)F)c2)c1Cl` the Inhibition % was 8.14%.
With `CC1CC(Sc2ccccc2F)C(=O)O1` (stereo not drawn) the Inhibition % was -0.183%.
Work on `OB(O)C1=CCN(Cc2cc3n(n2)CCC3)CC1` yielded an Inhibition % of 33.1%.
`Cn1cc(C(C)(C)C(=O)Nc2cccc(S(=O)(=O)F)c2)cn1` gave an Inhibition % of 88.2%.
Work on `O=C(CCl)N1c2ccccc2OCC1c1ccccc1` (stereo not drawn) yielded an Inhibition % of 28.9%.
For `CC(=O)c1ccc(NC(=O)CCl)cc1`, the Inhibition % was 45.4%.
`C=CC(=O)N1CCCC(c2nc(C)c(C)s2)C1` (stereo not drawn) showed an Inhibition % of 6.18%.
`CC(=O)Nc1ccc(Sc2nccnc2C#N)cc1` showed an Inhibition % of 18.2%.
`Cl.O=S(=O)(F)CC1CNCCO1` (stereo not drawn) gave an Inhibition % of 11%.
For `C=CC(=O)NCc1ccnc(C)n1`, the Inhibition % was 7.47%.
`C=CC(=O)N1CCC[C@@H]2O[C@H](c3ccccc3)C[C@@H]21` (racemic) showed an Inhibition % of 5.3%.
With `COc1cc(OC)c(C(=O)CCl)c(OC)c1` the Inhibition % was 5.2%.
In the case of `COC1CCN(c2nc(C#N)ccc2C)CC1`, the Inhibition % is reported as 71.3%.
Work on `O=C(CCl)c1ccc2c(c1)CCN(C(=O)C(F)(F)F)C2` yielded an Inhibition % of 2.68%.
In the case of `O=C(CCl)N(c1ccccc1)C1CCS(=O)(=O)C1` (stereo not drawn), the Inhibition % is reported as 5.5%.
`COc1cc(S(=O)(=O)n2cccn2)ccc1F` gave an Inhibition % of 1.65%.
For `C=CC(=O)NCC1CCC(F)(F)CC1`, the Inhibition % was 5.38%.
Compound `CN(c1ccccc1)S(=O)(=O)c1ccccc1S(=O)(=O)F` has an Inhibition % of 96.6%.
With `CC1(C)COCCN1Cn1nc(-c2ccccc2)oc1=O` the Inhibition % was 8.59%.
`CN(c1ccc(C(=O)CCl)cc1)S(C)(=O)=O` gave an Inhibition % of 94.3%.
With `C=CC(=O)N1CCN(CC2CCOCC2)CC1` the Inhibition % was 12.9%.
With `N#Cc1ccc(N2CC(O)CC2c2cccc(F)c2)cn1` (stereo not drawn) the Inhibition % was 3.63%.
Work on `CC1CN(CC2OCCO2)CCC1c1ccccc1` (stereo not drawn) yielded an Inhibition % of 8.86%.
`Cn1cc(NS(=O)(=O)c2cccc(S(=O)(=O)F)c2)ccc1=O` was tested, and the Inhibition % was 103%.
In the case of `CCCC(C#N)NS(=O)(=O)c1cccc(S(=O)(=O)F)c1` (stereo not drawn), the Inhibition % is reported as 96.8%.
`Cc1noc(C)c1Cn1c(-c2ccccn2)noc1=O` was tested, and the Inhibition % was 0.962%.
`CN(C)CCOc1ccccc1B1OC(C)(C)C(C)(C)O1` was tested, and the Inhibition % was 6.97%.
Work on `COc1ccc(CNC(=O)CCl)cc1OC` yielded an Inhibition % of 6.67%.
`COCc1n[nH]c(=O)o1` was tested, and the Inhibition % was 2.07%.
`C=CC(=O)N1CCSC2(CCC2)CC1` was tested, and the Inhibition % was 10.9%.
`C=CC(=O)Nc1ccc2sncc2c1` was tested, and the Inhibition % was 97.4%.
In the case of `Cn1nccc1C(=O)CCl`, the Inhibition % is reported as 15.4%.
`CC1(C)OB(c2cc(CN3CCCC3)ccc2F)OC1(C)C` was tested, and the Inhibition % was 3.85%.
With `Cc1cc(C(=O)CCl)c(C)n1C(C)C` the Inhibition % was 96.9%.
Compound `O=S(=O)(C=Cc1ccccc1)Nc1ccc(F)cn1` has an Inhibition % of 6.27%.
For `O=C(O)Cn1nc(-c2ccc(F)cc2)oc1=O`, the Inhibition % was 12.4%.
In the case of `CC1CC(Sc2ccccn2)C(=O)O1` (stereo not drawn), the Inhibition % is reported as 5.37%.
In the case of `C=CC(=O)N1CC2(CCOCC2)C1C(C)C` (stereo not drawn), the Inhibition % is reported as 7.75%.
Compound `COc1ccc(C2=CCN(C(=O)CCl)CC2)cc1` has an Inhibition % of 78.7%.
In the case of `CN(c1ccccc1)S(=O)(=O)C=Cc1ccccc1`, the Inhibition % is reported as 4.34%.
`N#Cc1ncn(CC(=O)N2CCc3sccc3C2)n1` was tested, and the Inhibition % was 10.8%.
Work on `C=CC(=O)N1CC(C)S(=O)(=O)C(C)C1` (stereo not drawn) yielded an Inhibition % of 5.08%.
`Cc1ccc(NC(=O)CCl)cc1I` showed an Inhibition % of 81.5%.
`O=C(Cc1ccccc1Cl)N1CCCCC1C1OCCO1` (stereo not drawn) showed an Inhibition % of 14.3%.
Compound `CC(CC(O)c1ccc(F)cc1)Nc1ccc(C#N)nc1` (stereo not drawn) has an Inhibition % of 9.7%.
`Cc1cscc1NS(=O)(=O)c1cccc(S(=O)(=O)F)c1` showed an Inhibition % of 98.1%.
With `CC(=O)Nc1ccc(OC(=O)N2CCCC2)cc1` the Inhibition % was 8.48%.
For `Cc1ccc(C=CC(=O)N2CC(=O)Nc3ccccc32)o1`, the Inhibition % was 15.2%.
Compound `N#Cc1nccn1Cc1cccc(F)c1F` has an Inhibition % of 4.63%.
For `O=C(CCl)Nc1ccc(S(=O)(=O)N2CCCC2)cc1`, the Inhibition % was 85.4%.
In the case of `Cc1cc(NC(=O)CCl)ccc1Br`, the Inhibition % is reported as 32.6%.
Work on `N#Cc1ccncc1C(=O)O` yielded an Inhibition % of 12.3%.
`C=CC(=O)Nc1ccc2c(c1)CCCO2` showed an Inhibition % of 7.61%.
`CS(=O)(=O)OC1CCOC(c2ccncc2)C1` (stereo not drawn) showed an Inhibition % of 7.05%.
In the case of `C=CC(=O)NCc1cc2ccccc2s1`, the Inhibition % is reported as 13.3%.
Work on `O=C(Oc1ccccc1)N1CC(O)C1` yielded an Inhibition % of 29%.
`Cc1cc(C)cc(NC(=O)CCl)c1` gave an Inhibition % of 11.3%.
In the case of `O=C(CCl)C1CCCN1C(=O)C(F)(F)F` (stereo not drawn), the Inhibition % is reported as 80.8%.
For `Cn1cc(C=C(C#N)C(=O)NCCc2ccccc2)cn1`, the Inhibition % was 9.69%.
`C=CC(=O)NCCC1CCOC1` (stereo not drawn) was tested, and the Inhibition % was 4.58%.
`C=CC(=O)N(C)Cc1cc2ccccc2o1` showed an Inhibition % of 5.57%.
`Cn1cnc2ccc(S(=O)(=O)F)cc21` showed an Inhibition % of 43.4%.
Compound `Cc1cc(S(=O)(=O)F)ccc1C(=O)O` has an Inhibition % of 85.1%.
`COc1ccc(S(=O)(=O)F)cc1O` gave an Inhibition % of 54%.
`CC1(c2ccc(S(=O)(=O)F)cc2)OCCO1` showed an Inhibition % of 6.74%.
With `COC(F)(F)C(F)(F)c1ccc(B2OC(C)(C)C(C)(C)O2)cc1` the Inhibition % was 6.09%.
`C=CC(=O)N1CC(C)OC2(CCOC(C)C2)C1` (stereo not drawn) gave an Inhibition % of 9.19%.
Work on `C=CC(=O)Nc1cnn(C2CCOCC2)c1C` yielded an Inhibition % of 8.19%.
`CC(c1ccccc1)C1CO1` (stereo not drawn) was tested, and the Inhibition % was -0.54%.
`C=CC(=O)Nc1ccc2c(cnn2C(F)F)c1` showed an Inhibition % of 6.45%.
`CCC(C)c1ccc(-c2csc(NC(=O)CCl)n2)cc1` (stereo not drawn) was tested, and the Inhibition % was 8.03%.
`O=C(CCl)NCCc1ccc(Cl)cc1` gave an Inhibition % of 41.2%.
`CN1CCC(CNc2ccc(C#N)nc2)CC1` was tested, and the Inhibition % was 1.29%.
`Cl.Cl.O=C(O)C1CCN(C(=O)C=Cc2nc3ccccc3s2)C1` (stereo not drawn) showed an Inhibition % of 9.53%.
`C=CC(=O)N1Cc2cc(F)c(F)cc2C1` showed an Inhibition % of 2.84%.
In the case of `CC(=O)c1ccc(N2CCN(C(=O)CCl)CC2)c(F)c1`, the Inhibition % is reported as 11%.
Compound `c1ccc(N2CCN(CC3OCCO3)CC2)cc1` has an Inhibition % of 5.86%.
`CCn1cc(CCCl)cn1` showed an Inhibition % of 5.4%.
`O=C(CSC(F)(F)F)Nc1cccc(S(=O)(=O)F)c1` showed an Inhibition % of 99.8%.
`CCN(CC)C(=O)c1ccc(NC(=O)CCl)cc1` showed an Inhibition % of 43.2%.
`COc1cccc(NC(=O)CN(C)C(=O)CCl)c1` was tested, and the Inhibition % was 95.9%.
With `CC(NC(=O)Oc1ccccc1)C(=O)O` (stereo not drawn) the Inhibition % was 10.1%.
`N#CN(CC(=O)N1CCNC1=O)c1ccccc1` was tested, and the Inhibition % was 3.42%.
With `O=C(CCl)N1CCC(c2ccccc2)=N1` the Inhibition % was 90.5%.
Compound `O=C(CCl)NNC(=O)c1cccs1` has an Inhibition % of 7.74%.
Compound `Cl.O=C(CCl)Nc1ccncc1` has an Inhibition % of 14.4%.
`O=S(=O)(F)c1ccc(Nc2ccc(F)cc2)nc1` was tested, and the Inhibition % was 2.34%.
`Cc1ccc(S)nc1` was tested, and the Inhibition % was 7.53%.
Work on `N#CC1(NC(=O)CCl)CCC1` yielded an Inhibition % of 20.1%.
Work on `CN(C)C(=O)c1ccc(B2OC(C)(C)C(C)(C)O2)c(Cl)c1` yielded an Inhibition % of 2.75%.
`CC(C)(C)C(=O)NNS(=O)(=O)c1ccc(S(=O)(=O)F)cc1` showed an Inhibition % of 6.55%.
With `O=C(NNS(=O)(=O)c1cccc(S(=O)(=O)F)c1)C1CCC1` the Inhibition % was 99.9%.
`C=CC(=O)NCc1ccc(CN2CCCCCC2)cc1` gave an Inhibition % of 13.2%.
In the case of `O=C(CCl)Nc1cccc(NC(=O)c2ccccc2)c1`, the Inhibition % is reported as 7.84%.
`COCC(=O)Nc1ccc(S(=O)(=O)F)cc1` showed an Inhibition % of 13.6%.
Work on `C=CC(=O)N1CCC(NC(=O)c2oc(C)cc2C)CC1` yielded an Inhibition % of 3.91%.
`N#Cc1ncccc1N1CCC=C(F)C1` showed an Inhibition % of 20.1%.
`C=CC(=O)NC(c1ccco1)C(C)(C)C` (stereo not drawn) showed an Inhibition % of 7.05%.
In the case of `O=C(CCl)Nc1ccc(Br)cc1F`, the Inhibition % is reported as 71.1%.
`O=C(CCl)Nc1ccc(C(=O)O)cc1` showed an Inhibition % of 25.9%.
Work on `N#Cc1ncn(CCCOc2ccc(Cl)cc2)n1` yielded an Inhibition % of 9.73%.
`C=CC(=O)N1C[C@H](F)C[C@H]1C(N)=O` was tested, and the Inhibition % was 11.6%.
`C=CC(=O)N1CC(C)OC(C(F)(F)F)C1` (stereo not drawn) gave an Inhibition % of 14.7%.
With `ClCCCn1cccn1` the Inhibition % was 5.21%.
Work on `Cc1cc(C=C(C#N)C(N)=O)c(C)n1Cc1ccco1` yielded an Inhibition % of 7.44%.
With `CS(=O)(=O)NC1CCCN(C(=O)C=Cc2cccnc2)C1` (stereo not drawn) the Inhibition % was 5.3%.
Work on `CCc1nc(C(C#N)=Cc2cnn(C)c2)sc1C` yielded an Inhibition % of 2.61%.
With `N#Cc1ncn(Cc2ccc(F)cc2Cl)n1` the Inhibition % was 0.898%.
`O=C(CCl)Nc1ccc(Cl)c(Cl)c1` gave an Inhibition % of 63%.
With `O=C(CCl)Nc1cccc(Cl)c1` the Inhibition % was 34.6%.
Work on `Cn1ncnc1NS(=O)(=O)c1ccc(S(=O)(=O)F)cc1` yielded an Inhibition % of 5.71%.
With `NC(=O)c1c(NC(=O)CCl)sc2c1CCC2` the Inhibition % was 38.6%.
With `CC(C)Cc1ccc(C(C)NC(=O)CCl)cc1` (stereo not drawn) the Inhibition % was 9.76%.
In the case of `CC(C)c1nc(C#N)cs1`, the Inhibition % is reported as 5.66%.
Compound `CCn1c(C)cc(C(=O)CCl)c1C` has an Inhibition % of 56%.
`CC(C(=O)NC1CC1c1ccccc1)N1C(=O)CCC1=O` (stereo not drawn) showed an Inhibition % of 14.1%.
For `Cn1cc(S(=O)(=O)F)c(N)n1`, the Inhibition % was 7.95%.
Work on `CC1(C)NC(=O)C1(C)C` yielded an Inhibition % of 2.57%.
With `C=CC(=O)N1CCCCC1c1nc2ccccc2o1` (stereo not drawn) the Inhibition % was 7.43%.
`C=CC(=O)N1CC(C)(C)C1c1cccs1` (stereo not drawn) showed an Inhibition % of 8.35%.
With `Cc1ccc(CNC(=O)CCl)cc1` the Inhibition % was 1%.
`O=C(Nc1ccccc1)NN(C(=O)CCl)c1ccccc1` was tested, and the Inhibition % was 93.5%.
`CC1(C)OB(c2ccc3ccc(N)cc3c2)OC1(C)C` showed an Inhibition % of 86.8%.
`O=C(O)c1csc(C(=O)CCl)c1` was tested, and the Inhibition % was 102%.
`CC1Cc2ccccc2N1C(=O)CCl` (stereo not drawn) showed an Inhibition % of 8.22%.
`CN(C)c1ccc(NS(=O)(=O)C=Cc2ccccc2)cn1` was tested, and the Inhibition % was 69.9%.
For `COc1ccc(C(=O)CCl)cc1Cl`, the Inhibition % was 95.9%.
Compound `O=C(CCl)Nc1ccccc1S(=O)(=O)C(F)F` has an Inhibition % of 6.1%.
`C=CC(=O)Nc1ccc2nc(C3CC3)oc2c1` was tested, and the Inhibition % was 11.6%.
With `Cn1cc(NS(=O)(=O)c2ccc(S(=O)(=O)F)cc2)cn1` the Inhibition % was 33%.
Work on `O=C(c1ccccc1)N1CCN(C(=O)n2ccnc2)CC1` yielded an Inhibition % of 2.18%.
In the case of `C=CC(=O)N1CCCC(c2nn(C)cc2C(=O)O)C1` (stereo not drawn), the Inhibition % is reported as 0.724%.
In the case of `CCCn1c(C)cc(C(=O)Cn2cnc(C#N)n2)c1C`, the Inhibition % is reported as 6.57%.
